# Laboratory results as given in PubChem BioAssay AID1851 (National Center for Advancing Translational Sciences (NCATS), 2009).
# The campaign covered roughly 16,000 compounds. About 4,000 (25%) were called active. Not shown: some 26% with an inconclusive outcome. Calls follow the shape of the dose curve; as a rule, active = well fitted curve in the direction sought with a large enough effect; inconclusive = small, poorly fitted or top-dose-only effect, or effect the other way; inactive = no such curve, though single readings can be large or run the other way. A selection follows.
# Biological target: Cytochrome P450 2C9 (Homo sapiens) (UniProt P11712)
# Assay: Cytochrome panel assay with activity outcomes
# Settings: recombinant CYP, pro-luciferin dealkylation, luminescence, p450-cyp2c9; series mostly up to 57.1 µM; activity, negative = inhibition: at the top concentration
# % is scaled to controls: 0 for no effect and ±100 for the full control effect.
# Cytochrome P450 2C9 (Homo sapiens), sequence (P11712 whole entry, looked up): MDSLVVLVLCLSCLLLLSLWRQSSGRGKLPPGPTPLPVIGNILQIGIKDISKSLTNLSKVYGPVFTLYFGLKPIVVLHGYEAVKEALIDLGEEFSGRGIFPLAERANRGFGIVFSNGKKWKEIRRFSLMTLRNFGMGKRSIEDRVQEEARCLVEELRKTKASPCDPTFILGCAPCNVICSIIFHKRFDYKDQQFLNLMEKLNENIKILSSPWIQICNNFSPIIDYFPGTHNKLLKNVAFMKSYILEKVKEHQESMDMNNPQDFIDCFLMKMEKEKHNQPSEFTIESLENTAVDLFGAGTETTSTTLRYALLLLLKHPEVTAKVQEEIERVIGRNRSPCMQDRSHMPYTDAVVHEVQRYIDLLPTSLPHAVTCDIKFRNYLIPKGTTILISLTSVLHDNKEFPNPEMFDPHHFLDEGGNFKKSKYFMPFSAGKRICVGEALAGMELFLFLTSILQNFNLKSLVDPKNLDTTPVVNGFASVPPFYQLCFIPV
Structure (SMILES),AC50,"activity, negative = inhibition"
CCCCn1c(SCc2c(C)noc2C)nc2cc(S(N)(=O)=O)ccc21,10 µM (active),–
CO[C@@H]1/C=C\CC(=O)N[C@@H](C)C(=O)OC[C@@H](OC)[C@H](C)/C=C\CC(=O)OC[C@H]1C,–,9.15% [at 11.4 µM] (inactive)
Cc1ccccc1-c1cncnc1N(C)Cc1ccco1,–,-10.8% [at 2.29 µM] (inactive)
Cc1ccc(CCN2CC(C(=O)NCCN3CCOCC3)CC2=O)cc1 (stereo not drawn),–,-10.2% (inactive)
COC(=O)c1ccc(C(NC(=O)c2ccco2)[C@]2(C)C[C@H]2C2CCCCC2)cc1 (stereo partly drawn),10 µM (active),–
O=C1NCCCC1C(=O)Nc1ccccc1C(F)(F)F (stereo not drawn),–,-18.4% (inactive)
O=C1C=C(Nc2ccc(Cl)cc2)CC(c2ccc(Cl)cc2)C1 (stereo not drawn),10 µM (active),–
COC(=O)N1CCC2(CCN(Cc3cc(C(F)(F)F)cc(C(F)(F)F)c3)CC2)CC1,–,-4.53% (inactive)
CCn1ncc(/C=C/C(=O)NCc2cn(C)nc2C)c1C,–,24.1% (inactive)
COc1ccc(C(=O)N2CCC[C@@]3(CCN(CC(C)C)C3)C2)cc1,–,1.28% (inactive)
COc1cc(CNCc2ccccn2)ccc1OCc1ccc(Cl)cc1Cl,–,-15.6% (inactive)
CCOC(=O)N1CCN(c2c(-c3ccccc3)c3cc(Cl)ccc3[nH]c2=O)CC1,1.26 µM (active),–
C[C@H]1CN(CCO)CCN1c1ccccc1,–,-1.76% [at 11.4 µM] (inactive)
Cc1ccc(OCC(=O)N2CCN(c3ccc([N+](=O)[O-])c(N4CCOCC4)c3)CC2)cc1,7.94 µM (active),–
CC(=O)N(/N=C1\Sc2ccccc2C1=O)c1ccccc1,–,-1.76% (inactive)
COc1ccccc1NC(=O)CN1CCN(c2ccccc2F)CC1,5.01 µM (active),–
CS(=O)(=O)Nc1cccc(-c2ccc3ncnc(NC4CC4)c3c2)c1,–,-17.7% [at 2.29 µM] (inactive)
CCn1c(SCc2ccc(C)cc2)nnc1-c1nn(-c2ccccc2)ccc1=O,–,-19.9% (inactive)
S=C(S)O[C@@H]1C[C@@H]2C[C@H]1[C@@H]1CCC[C@H]21,3.98 µM (active),–
Cc1cc(=O)[nH]c2ccccc12,–,25.9% (inactive)
COc1ccc(-n2cnc3sc(-c4ccccc4)cc3c2=O)cc1,–,-26.2% (inactive)
COc1ccc(CCN2C(=NC(=O)CCC(=O)O)SC3CS(=O)(=O)CC32)cc1 (stereo not drawn),–,-18.3% (inactive)
O=C(N/N=C/c1cccc([N+](=O)[O-])c1)c1cc2c(ccc3ccccc32)o1,–,8.69% (inactive)
CC1=C(C(=O)O)N2C(=O)C(NC(=O)c3ccn(C)n3)C2SC1 (stereo not drawn),–,-1.32% (inactive)

Structure (SMILES),AC50,"activity, negative = inhibition"
O=C(O)COc1c(Cl)cc(Cl)c2cccnc12,–,15.5% [at 11.4 µM] (inactive)
CC(=O)Nc1nnc(CCN2CCCCC2)s1,–,0.582% (inactive)
COc1cccc(/C(O)=C2/C(=O)C(=O)N(c3cc(C)on3)C2c2cccs2)c1 (stereo not drawn),14.1 µM (active),–
C[C@@H](C(=O)NCCc1c[nH]c2ccccc12)[C@@H]1C[C@@]1(C)[C@@H](NC(=O)OCc1ccccc1)c1ccccc1,2.51 µM (active),–
NC(=S)Nc1ccc(Oc2ccc(NC(N)=S)cc2)cc1,7.08 µM (active),–
COc1ccc(S(=O)(=O)NNC(=O)C2Cc3c(ccc4ccccc34)O2)cc1 (stereo not drawn),7.94 µM (active),–
OCCCCNCc1ccc(OCc2ccccc2Cl)cc1,–,15.7% (inactive)
O=[N+]([O-])C1=CC=C2C(=NC3(CCCCC3)N2O)C1=NC1CCCCC1,3.55 µM (active),–
Cc1nc2cnc(Nc3ccccc3)nc2n(C2CC2)c1=O,–,-16.5% (inactive)
Cc1cc(N)c2cc(NC(=O)Nc3ccc4nc(C)cc(N)c4c3)ccc2n1,–,-18.2% [at 11.4 µM] (inactive)
c1cncc(-c2cncnc2NC2CCNCC2)c1,–,17.3% [at 2.29 µM] (inactive)
Cc1ccc(Sc2cc(Cl)nc(N)n2)cc1,–,-3.63% (inactive)
COc1ccc(C=Nc2c(O)ccc3ccccc23)cc1OC,–,-1.31% [at 11.4 µM] (inactive)
Cc1cccc(Nc2cc(Cl)nc(SCC(=O)O)n2)c1C,–,-23.8% (inactive)
O=C(NCCCN1CCOCC1)c1cc(C(=O)C2CC2)c[nH]1,–,33% (inactive)
C[C@@]1(CCOCc2ccccc2)NC(=O)NC1=O,–,-8.7% [at 11.4 µM] (inactive)
COc1ccc2c(c1)OC1=C(C(=O)CCC1)C2C1=C(O)CCCC1=O (stereo not drawn),22.4 µM (active),–
Cc1ccsc1/C=N/Nc1nc(Cl)c(Cl)cc1Cl,–,-25.5% (inactive)
Cc1ccc(-c2ccc(=O)n(CC(=O)NCc3ccco3)n2)cc1,7.94 µM (active),–
CC(C)CCNC1=NCCCCC1,–,3.84% (inactive)
CO[C@H]1COC(=O)CCC[C@H](C)[C@@H](OC)COC(=O)C/C=C\[C@@H]1C,–,14.4% [at 11.4 µM] (inactive)
N#Cc1ccc(C(c2nnnn2Cc2ccccc2)N2CCCC2)cc1 (stereo not drawn),–,-67% (inactive)
Cc1cccc2c(SCC(=O)NCC3CCCO3)nc(-c3ccc(F)cc3)nc12 (stereo not drawn),3.98 µM (active),–
CC(NC(=O)CCSc1nc(-c2ccc3c(c2)OCO3)cc(C(F)(F)F)n1)c1ccccc1 (stereo not drawn),2 µM (active),–
